From PubChem BioAssay AID2653 (National Center for Advancing Translational Sciences (NCATS), 2010)
Inconclusive results are not listed. Calls of active or inactive are those of the source. Calls follow the shape of the dose curve; as a rule, active = well fitted curve in the direction sought with a large enough effect; inconclusive = small, poorly fitted or top-dose-only effect, or another doubt; inactive = no such curve, though single readings can be large or run the other way.

Assay: Secondary Assay for Activators of Human Pyruvate Kinase M2 isoform - Cell Titer Glo Cytotoxicity for Probe SAR
Settings: HeLa viability, CellTiter-Glo ATP luminescence, 24 h; series mostly up to 58.2 µM
Method in brief: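 HeLa cells, 500 per well, plated 24 h then exposed to compound 24 h at 37 C. Total ATP by CellTiter-Glo luminescence after 10 min at room temperature; doxorubicin control.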

Compound | outcome
O=C1CCc2cc(S(=O)(=O)Nc3ccc4c(c3)OCCO4)ccc2N1 | inactive
Cc1ccc(NS(=O)(=O)c2ccc3c(c2)CC(=O)N3C)cc1C | inactive
O=C1c2ccccc2C(=O)N1c1cccc(O)c1 | inactive
CCNc1cccc(S(=O)(=O)N2CCCN(S(=O)(=O)c3ccc4c(c3)OCCO4)CC2)c1 | inactive
O=C1CCc2cc(S(=O)(=O)Nc3cccc(C(F)(F)F)c3)ccc2N1 | inactive
Nc1cccc(S(=O)(=O)N2CCCN(S(=O)(=O)c3ccc4c(c3)OCCO4)CC2)c1 | inactive
COc1ccc(NS(=O)(=O)c2ccc3c(c2)CCC(=O)N3)cc1 | inactive
O=C1c2ccccc2C(=O)N1Cc1ccncc1 | inactive
O=S1(=O)N=C(Oc2ccccc2)c2ccccc21 | inactive
Cc1ccc(Cl)cc1NS(=O)(=O)c1cc2c(cc1Cl)CCC(=O)N2 | inactive
Cc1ccc(Nc2c(-c3ccc(C)o3)nc3ccccn23)cc1 | inactive
O=C1CCc2cc([S+](=O)([O-])NC3CCOCC3)ccc2N1 | inactive
COc1ccccc1N1C(=O)c2ccccc2C1=O | inactive
O=C1CCc2cc(S(=O)(=O)Nc3ccccn3)ccc2N1 | inactive
CN(C)c1cccc(S(=O)(=O)N2CCN(S(=O)(=O)c3ccc4c(c3)OCCO4)CC2)c1 | inactive
Cc1cc(N2C(=O)c3ccccc3C2=O)n[nH]1 | inactive

Compound | outcome
COc1ccc(S(=O)(=O)Nc2ccc(C)c(C)c2)cc1 | inactive
CCCCN1C(=O)c2ccccc2C1=O | inactive
COc1ccc(OC2=NS(=O)(=O)c3ccccc32)cc1 | inactive
Cc1ccc(NS(=O)(=O)c2cc3c(cc2-c2ccco2)NC(=O)CO3)cc1C | inactive
O=C1CCc2cc(S(=O)(=O)Nc3ccc(-c4ccccc4)cc3)ccc2N1 | inactive
Cc1ccc(NS(=O)(=O)c2ccc3c(c2)oc(=O)n3C)cc1C | inactive
Cc1ccc(NS(=O)(=O)c2ccc3c(c2)CCC(C)(C)O3)cc1C | inactive
Cc1ccc(Cl)cc1NS(=O)(=O)c1cc2c(cc1F)NC(=O)CC2 | inactive
COc1cccc(N2C(=O)c3ccccc3C2=O)n1 | inactive
Cc1ccccc1Nc1c(-c2ccccc2)nc2cccc(C)n12 | inactive
COc1ccc(N2C(=O)c3ccccc3C2=O)cc1 | inactive
Cc1ccc(NS(=O)(=O)c2cc3c(cc2Cl)CCC(=O)N3)cc1Cl | inactive
O=C1c2ccccc2C(=O)N1c1ccc(Cl)cc1 | inactive
Cc1ccc(NS(=O)(=O)c2cc3c(cc2F)NC(=O)CC3)cc1C | inactive
Cc1ccc(OC2=NS(=O)(=O)c3ccccc32)cc1 | inactive
Cc1ccc(-c2nc3cnccn3c2Nc2ccc(C(C)C)cc2)o1 | inactive
